Results on 18 sequences are retold here after the OligoGym collection.
Also: reference of the scale not given here.

The first assay concerns the target STRADB. As to the kind of experiment: pooled miR-30 sensor sort-seq; sequence = guide strand. Conditions: shRNA.
Take ATCTTGTTGCAAACAGAGCTGT: the sensor-assay potency score (higher = more potent) was -0.583.

For the sequence TACTCCTGTGAATACAGCCATT, the sensor-assay potency score (higher = more potent) is -1.43. In turn, TTACTGTGTGAGTTCCACTGGA yielded a sensor-assay potency score (higher = more potent) of 0.572. In the case of TTCTACTTGGAGCTCATAGTGA, the sensor-assay potency score (higher = more potent) is -0.852. In the case of TACTGTGTGAGTTCCACTGGAG, the sensor-assay potency score (higher = more potent) worked out at 0.0726.

For the sequence TTCTGTAACAGCATCTGAGTTC, the sensor-assay potency score (higher = more potent) was -0.403. Turning to TTCTTCATTGCAGTTTTCCAGA, the sensor-assay potency score (higher = more potent) was -0.72.

Regarding TTGATGGCTTGTTATAAGCAGG, the sensor-assay potency score (higher = more potent) was -1.06.

In another assay the target is STRBP. Described as above. Conditions: shRNA.
Consider TTGATATTTCTCTTCTGTGAGT, for which the sensor-assay potency score (higher = more potent) is -0.566. With TTTGACTGTATTTAACAGGGTC, the sensor-assay potency score (higher = more potent) came to 0.301. For the sequence TTTGAGACTCTATACATCCTTC, the sensor-assay potency score (higher = more potent) is -0.328. The same measure, in the same setting: the result for TTGAGTTTGAAGACACTGTTTC reads -0.227. The same measure, in the same setting: the result for TTACTATCCAGAATTTTCCTTA reads 0.368. The same measure, in the same setting: the result for TTTCGTTTCATCTTCTTGTTGG reads 0.788; that for TAAAACTTAAACTTTGAACTGC, 0.571.

Take TTCTTCTCCAATTCGTCCCTAA: the sensor-assay potency score (higher = more potent) is 0.053. Still for that read-out and setting: the result for TAACAGAACCATTCTCTTGGGT reads 0.367; that for TTACACATGATTTTAATCCATT, -0.986.
